Inconclusive results are not listed. Calls of active or inactive are those of the source. The calls were made as follows, unless noted: active = hit-call score of the fitted dose curve at least 0.9, where 1 is the maximum; inactive = score below 0.9.
Tests used:
[1] = CCTE_Shafer_MEA_acute_burst_percentage_std: CCTE's Neural Acute Assay for Standard Deviation of Burst Percentage, Shafer Lab (AID 2284018);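 also: fitted in the negative direction so actives lower burst percentage SD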
Summary of the method: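 Rat primary cortical neurons on 48-well MEAs, DIV 13 or 15, 37 C. 40-min baseline then 40-min recording with compound (0.03-40 uM); well-level SD of per-electrode burst spike percentage, expressed as percent change from baseline.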

[2] = CCTE_Shafer_MEA_acute_per_network_burst_spike_number_std: CCTE's Neural Acute Assay for Standard Deviation of Number of Spikes in a Network Burst, Shafer Lab (AID 2284020);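 also: fitted for decrease in spike-number SD versus DMSO so actives lower it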
Summary of the method: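 Rat cortical cultures, DIV 13/15, 37 C; 20-min stabilisation, 40-min baseline, compound 0.03-40 uM, 40-min re-record. Spikes detected at 8x rms noise (300-5000 Hz band-pass). Readout: % change from baseline in per-burst spike-number SD.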

[3] = CCTE_Shafer_MEA_acute_per_network_burst_electrodes_number_mean: CCTE's Neural Acute Assay for Mean Number of Electrodes in a Network Burst, Shafer Lab (AID 2284021);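 also: curves fitted for decreases only so hits reduce electrodes per burst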
Summary of the method: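 Percent change from baseline in average electrode count per network burst, rat cortical cultures on 48-well MEAs; 40-min recordings each side of exposure, DIV 13 or 15; threshold 8x rms noise; DMSO as negative control.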

[4] = CCTE_Shafer_MEA_acute_network_burst_percentage: CCTE's Neural Acute Assay for Percentage of Network Bursts, Shafer Lab (AID 2284022);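 also: curves fitted for loss so actives lower network burst percentage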
Summary of the method: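 On DIV 13 or 15, at least three wells of rat cortical neurons per compound are dosed at 0.03-40 uM. Spontaneous firing is detected at 8x rms noise for 40 min before and after dosing at 37 C. The percent change in network-burst spike share is reported.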

[5] = CCTE_Shafer_MEA_acute_cross_correlation_area: CCTE's Neural Acute Assay for Area of Cross Correlation, Shafer Lab (AID 2284024);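 also: area under pooled inter-electrode spike cross-correlation near zero lag as percent change from own baseline; curves fitted for loss of cross-correlation area so actives lower synchrony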
Summary of the method: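 Extracellular recordings from cultured rat cortical neurons measure network synchrony as cross-correlation area; each well's post-compound value (0.03-40 uM, 40 min) is compared with its own 40 min baseline to give percent change.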

[6] = CCTE_Shafer_MEA_acute_cross_correlation_HWHM: CCTE's Neural Acute Assay for Cross Correlation at Half Width at Half Maximum, Shafer Lab (AID 2284026);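 also: percent change per well from pre-dose baseline in spike cross-correlogram half width; hits are a decrease in cross-correlogram half width relative to DMSO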
Summary of the method: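 Percent change in cross-correlogram half width at half maximum, narrower meaning more synchrony, was derived per well from paired 40-min recordings before and during exposure to 0.03-40 uM compound in rat cortical cultures at 37 C.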

[7] = CCTE_Shafer_MEA_acute_synchrony_index: CCTE's Neural Acute Assay for Synchrony, Shafer Lab (AID 2284027);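 also: network synchrony index of spontaneous spiking in primary rat cortical neurons on MEAs; fitted for loss of signal so actives lower synchrony relative to DMSO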
Summary of the method: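 Rat cortical cultures, DIV 13/15; spikes detected at 8x rms noise, 300-5000 Hz band-pass. Compound 0.03-40 uM, ≥3 wells; 40-min pre- and post-exposure recordings, 37 C. Readout: % change in synchrony index; loss-of-signal fit vs DMSO.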

[8] = target: Estrogen receptor (Homo sapiens) (UniProt P03372); test: CCTE_Deisenroth_AIME_96WELL_LUC_Active: CCTE's 96-well Estrogen Receptor Transactivation Assay with AIME metabolic competence (ERTA luciferase; metabolism positive), Deisenroth Lab (AID 2284023; active = hit-call score of the fitted dose curve at least 0.9, where 1 is the maximum)
Summary of the method: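 Metabolism-positive mode: induced rat hepatic S9 in alginate microspheres conditions test solutions (0.002 - 200 uM, 10 points) for 2 hours. VM7Luc4E2 ER luciferase reporter cells then exposed 24 h; positive-direction fit against 17beta-estradiol, n=4 typical.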

[9] = target: Estrogen receptor (Homo sapiens) (UniProt P03372); test: CCTE_Deisenroth_AIME_96WELL_LUC_Inactive: CCTE's 96-well Estrogen Receptor Transactivation Assay without AIME metabolic competence (ERTA luciferase; metabolism negative), Deisenroth Lab (AID 2284025; active = hit-call score of the fitted dose curve at least 0.9, where 1 is the maximum)
Experimental: CCTE_Deisenroth_AIME_96WELL (AIME metabolism assay) is a cell-based, single-readout assay that uses VM7Luc4E2, a human mammary gland/breast cell line, with measurements taken at 24 hour after chemical dosing in a 96-well plate.CCTE_Deisenroth_AIME_96WELL_LUC_Inactive is one of four assay components measured or calculated from the CCTE_Deisenroth_AIME_96WELL assay. It is designed to make measurements of luciferase induction, a form of inducible reporter, as detected with bioluminescence signals by luciferase-coupled ATP quantitation technology.CCTE_Deisenroth_AIME_96WELL_LUC_Inactive is a component of the CCTE_Deisenroth_AIME_96WELL assay that measures the effect of retroftting the VM7Luc ERTA assay with the Alginate Immobolization of Metabolic Enzymes (AIME) metabolism method. AIME is optimized to impart phase I hepatic metabolism using phenobarbital/beta-naphthoflavone induced hepatic S9 from male Sprague Dawley rats. Parent chemicals are incubated for 2 hours in the AIME assay prior to transfer to the VM7Luc ERTA assay plate. […] This endpoint evaluates reporter induction in metabolism negative mode. […] This assay endpoint, CCTE_Deisenroth_AIME_96WELL_LUC_Inactive, was analyzed in the positive analysis fitting direction relative to 17beta-estradiol as the positive control in the ERTA assay. […]

Measured: AC50

Estrogen receptor (Homo sapiens), sequence (P03372 whole entry, looked up): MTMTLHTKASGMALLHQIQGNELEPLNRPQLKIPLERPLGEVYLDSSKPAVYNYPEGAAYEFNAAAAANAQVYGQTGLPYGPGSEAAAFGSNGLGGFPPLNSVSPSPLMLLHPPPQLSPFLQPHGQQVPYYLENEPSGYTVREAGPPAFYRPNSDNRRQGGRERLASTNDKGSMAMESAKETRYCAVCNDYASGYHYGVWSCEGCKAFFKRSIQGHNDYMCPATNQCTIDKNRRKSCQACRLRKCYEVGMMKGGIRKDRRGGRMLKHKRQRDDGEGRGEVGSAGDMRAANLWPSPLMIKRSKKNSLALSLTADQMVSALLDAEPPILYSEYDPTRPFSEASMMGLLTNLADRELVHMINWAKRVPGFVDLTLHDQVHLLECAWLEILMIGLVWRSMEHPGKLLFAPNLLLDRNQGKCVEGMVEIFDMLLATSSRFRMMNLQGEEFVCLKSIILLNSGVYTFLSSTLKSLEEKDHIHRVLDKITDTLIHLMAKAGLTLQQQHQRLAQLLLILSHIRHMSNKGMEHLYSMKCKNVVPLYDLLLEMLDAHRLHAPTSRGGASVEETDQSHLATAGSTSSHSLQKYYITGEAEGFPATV

CC[C@@H]1C[C@H](N(Cc2cc(C(F)(F)F)cc(C(F)(F)F)c2)C(C)=O)c2cc(C(F)(F)F)ccc2N1C(=O)OC(C)C
active: [7] 3.97 µM
inactive: [1] | [2] | [3] | [4] | [5] | [6]

c1ccc2n[nH]nc2c1
inactive: [1] | [2] | [3] | [4] | [5] | [6] | [7]

COc1cc(C(=O)NC2CCN(C)CC2)ccc1Nc1ncc2c(n1)N(C1CCCC1)CC(F)(F)C(=O)N2C
inactive: [1] | [5]
active: [2] 15.2 µM | [3] 5.23 µM | [4] 10.5 µM | [6] 30.1 µM | [7] 18.6 µM

Cc1cn([C@H]2C[C@H](N=[N+]=[N-])[C@@H](CO)O2)c(=O)[nH]c1=O
inactive: [1] | [2] | [3] | [4] | [5] | [6] | [7]

CC(=O)N1CCN(c2ccc(OC[C@H]3CO[C@](Cn4ccnc4)(c4ccc(Cl)cc4Cl)O3)cc2)CC1
active: [1] 32.9 µM | [6] 33.1 µM
inactive: [2] | [3] | [4] | [5] | [7]

Cc1cc2c(cc1C(F)(F)F)N(C(=O)Nc1ccc(Oc3cccnc3C)nc1)CC2
inactive: [1] | [2] | [3] | [4] | [5] | [6] | [7]

c1ccc2ccccc2c1
inactive: [8] | [9]

CN(C)c1ccc(C(=C2C=CC(=[N+](C)C)C=C2)c2ccc(N(C)C)cc2)cc1
active: [1] 2.72 µM | [2] 2.78 µM | [4] 2.27 µM | [6] 2.13 µM | [7] 1.42 µM
inactive: [3]

CCCCCCCCOC(=O)c1cc(O)c(O)c(O)c1
active: [1] 7.82 µM | [2] 7.51 µM | [3] 8.24 µM | [4] 9.35 µM | [6] 8.04 µM | [7] 8.07 µM

CCCCCCCCCCCCO
active: [2] 26.7 µM | [4] 25.8 µM | [6] 28.8 µM | [7] 27.6 µM
inactive: [1] | [3] | [5]

O=c1ccc2ccccc2o1
inactive: [8] | [9]

C[C@]12CC[C@@H]3c4ccc(O)cc4CC[C@H]3[C@@H]1CC[C@H]2O
inactive: [1] | [2] | [3] | [4] | [5] | [6] | [7]

CN1C(=O)CC[C@H]1c1cccnc1
inactive: [1] | [2] | [3] | [4] | [5] | [6] | [7]

CO[C@H]1/C=C/O[C@@]2(C)Oc3c(C)c(O)c4c(O)c(c(/C=N/N5CCN(C)CC5)c(O)c4c3C2=O)NC(=O)/C(C)=C\C=C\[C@H](C)[C@H](O)[C@@H](C)[C@@H](O)[C@@H](C)[C@H](OC(C)=O)[C@@H]1C
inactive: [1] | [2] | [3] | [4] | [5] | [7]

Clc1ccccc1C(c1ccccc1)(c1ccccc1)n1ccnc1
inactive: [5]
active: [1] 9.25 µM | [2] 6.71 µM | [3] 2.24 µM | [4] 5 µM | [6] 9.09 µM | [7] 6.8 µM

CN(C)C(=O)C1(N2CCCCC2)CCN(CC[C@@]2(c3ccc(Cl)c(Cl)c3)CN(C(=O)c3ccccc3)CCO2)CC1
active: [2] 20.4 µM | [3] 22.4 µM | [4] 17.8 µM | [6] 22.1 µM | [7] 19.5 µM
inactive: [1] | [5]

CC(C)(C)c1cc(/C=C2\SC(N)=NC2=O)cc(C(C)(C)C)c1O
inactive: [1] | [2] | [3] | [4] | [5] | [6] | [7]

Source: PubChem BioAssay (EPA / NIEHS)
